Compounds with a hit are over-represented: about 2.3% of the library has one in this group of screens.
CF NFkB inh = inhibitors of cystic fibrosis induced NF-kB | KKLEB NF-kB-GFP reporter, PAF-induced, GFP fluorescence overnight | inhibition, % at 5 µM | 360,000 compounds, 0.86% hits | AID 588850;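 active means at least 50% inhibition at 5 µM, scaled per plate between neutral and stimulator controls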;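 further: PAF is a Pseudomonas aeruginosa culture filtrate used as stimulus; plate controls were PAF-stimulated DMSO wells for no effect and unstimulated DMSO wells for full effect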
TWEAK Fn14 block = TWEAK-Fn14 signaling inhibition. AID 1159606. TWEAK-stimulated Fn14 reporter cells, luciferase luminescence, 8 h. 360,000 compounds, 2% hits. inhibition, % at 10 µM; in the data active means inhibition above about 50%
HIF-2a inh = blocks HIF-2a reporter activity. 786-0 RCC cells HIF-2a reporter, luciferase luminescence, overnight. inhibition, % at 18.8 µM. 360,000 compounds, 0.72% hits;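 active means inhibition of the luminescence signal of 40% or more relative to plate controls, in a single-dose primary screen at 18.75 µM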
LGR2 inh = Drosophila LGR2 receptor signaling inhibition. 380,000 compounds, 0.35% hits. AID 720647. inhibition, % at 9.99 µM. HEK293 LGR2, CRE-luciferase, bursicon-stimulated, 4 h;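 active means drop in luminescence signal, shown as inhibition above about 50% in the replicate tests, limit read from the data, passing the limit was not always enough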;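 further: agonist challenge used bursicon conditioned medium at about half maximal strength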
iPSC survival up = increases survival of single human iPS cells; 360,000 compounds, 0.044% hits; survival enhancement, % at 20 µM; hiPSC single-cell survival, ATPlite luminescence; 100% = ROCK inhibitor wells, 0% = DMSO; in the data active means survival enhancement above about 18%;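 further: cells exposed to compounds for 16 hours before the ATP read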
KKLEB cytotox = CF airway cell cytotoxicity counter-screen | KKLEB CF airway cells viability, ATPlite luminescence, overnight; active compounds read low; cells stimulated with P. aeruginosa culture filtrate | activity change (cytotoxicity), % at 5 µM | 360,000 compounds, 0.36% hits | AID 602141;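 active means corrected activity change at or below -50% at 5 µM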
Active calls of the source: *.

`C[C@H](NC(=O)C[C@@H]1CC[C@@H](NC(=O)C2CCC2)[C@@H](CO)O1)c1ccccc1` gave LGR2 inh 2.
Screening O=[N+]([O-])c1ccc(Nc2nc(N/N=C\c3ccc4c(c3)OCO4)nc(N3CCCCC3)n2)cc1 returned CF NFkB inh -13, TWEAK Fn14 block 54*, HIF-2a inh -7, iPSC survival up 0 and KKLEB cytotox -3.
For CC(C)(C)c1cc[n+](C2=C([O-])c3ccccc3C(=O)/C2=N\S(=O)(=O)c2ccccc2)cc1 the results were CF NFkB inh -2, TWEAK Fn14 block 80*, HIF-2a inh 3, LGR2 inh 3, iPSC survival up -1 and KKLEB cytotox -14.
For COc1ccc(-c2noc(CCC(=O)O)n2)cc1 the results were CF NFkB inh 14, TWEAK Fn14 block 17, HIF-2a inh 24, LGR2 inh 15, iPSC survival up -1 and KKLEB cytotox 14.
Screening Cc1c(C(=O)OCC(=O)Nc2ccc(C(N)=O)cc2)cccc1[N+](=O)[O-] returned CF NFkB inh 15, TWEAK Fn14 block 12, HIF-2a inh 13, iPSC survival up 22* and KKLEB cytotox -3.
`CC(C)C[C@H](N)c1nnc(S(=O)(=O)Cc2ccc(F)cc2)o1` gave CF NFkB inh 90*, TWEAK Fn14 block 19, HIF-2a inh 17, iPSC survival up -2 and KKLEB cytotox -12.
For Cc1ccc(N2C(N)=C(C#N)C(c3cccnc3)C3=C2CC(C)(C)CC3=O)cc1 (configuration not stated) the results were CF NFkB inh 0, TWEAK Fn14 block -15, HIF-2a inh 0, iPSC survival up -3 and KKLEB cytotox 2.
O=C(c1cnccn1)N1CC2(C1)[C@@H](c1ccccc1)[C@@H](CO)N2C(=O)c1ccccc1 was read as LGR2 inh -1.
Screening COCC(C)n1c(C)cc(C(=O)COC(=O)c2oc3ccccc3c2C)c1C (configuration not stated) returned CF NFkB inh 0, TWEAK Fn14 block -6, HIF-2a inh -82, iPSC survival up 4 and KKLEB cytotox 8.
Screening O=C(Cc1cccnc1)N[C@H]1CC[C@H](CCNS(=O)(=O)c2ccccc2Cl)O[C@H]1CO returned LGR2 inh 5.
For O=C(CN1CCCc2ccccc21)N/N=C/c1ccccc1 the results were CF NFkB inh -4, TWEAK Fn14 block -13, HIF-2a inh -202, iPSC survival up -1 and KKLEB cytotox -4.
Screening COc1cccc(-c2ccc([C@H]3[C@@H](CO)N4C(=O)CN(C(=O)CN5CCOCC5)C[C@@H]34)cc2)c1 returned LGR2 inh -2.
For Cc1ccc(-c2cc(C(=O)N/N=C/c3c(C)nn(-c4ccccc4)c3C)n[nH]2)s1 the results were CF NFkB inh 57*, TWEAK Fn14 block 51*, HIF-2a inh -11, LGR2 inh -19, iPSC survival up 0 and KKLEB cytotox -23.
Screening Cc1cc(C)c(-c2csc(NC(=O)/C=C/c3cccs3)n2)c(C)c1 returned CF NFkB inh 58*, TWEAK Fn14 block 69*, HIF-2a inh -58, LGR2 inh 4, iPSC survival up 2 and KKLEB cytotox -62*.
O=c1[nH]c(/C=C/c2ccc(Br)cc2)nc2ccccc12 was read as CF NFkB inh -2, TWEAK Fn14 block -7, HIF-2a inh -364, LGR2 inh -69, iPSC survival up -1 and KKLEB cytotox -25.
Screening O=C(C1CCCCC1)N1C[C@@H]2[C@H](c3ccccc31)[C@H](CO)N2C(=O)c1ccccc1 returned LGR2 inh 15.
Screening COc1ccccc1NC(=O)N1C[C@@H](O)COC[C@@H]2O[C@H](CC(=O)NCCc3ccncc3)CC[C@H]21 returned LGR2 inh 1.
For CCOC(=O)CSc1nnc2n(C3CCCCC3)c(=O)c3c4c(sc3n12)CCCC4 the results were CF NFkB inh 0, TWEAK Fn14 block -32, HIF-2a inh 22, LGR2 inh -15, iPSC survival up 1 and KKLEB cytotox 0.
Fc1cccc(Cl)c1/C=C/c1cnc2ccccc2n1 was read as CF NFkB inh 7, TWEAK Fn14 block 41, HIF-2a inh -80, LGR2 inh 91*, iPSC survival up 1 and KKLEB cytotox -8.
For CN1CCN(S(=O)(=O)c2ccc(NC(=O)Nc3cccc(Cl)c3)cc2)CC1 the results were CF NFkB inh 18, TWEAK Fn14 block 3, HIF-2a inh -11, iPSC survival up 1 and KKLEB cytotox -3.
Cc1ccc(S(=O)(=O)N(CCCO)CC(O)CON=C2c3ccccc3-c3ccccc32)cc1 (configuration not stated) was read as CF NFkB inh 17, TWEAK Fn14 block 56*, HIF-2a inh -15, iPSC survival up 0 and KKLEB cytotox -9.
COc1ccc2c3c(n(C)c2c1)[C@H](CO)N(C(=O)Nc1ccc(F)cc1)CC31CN(Cc2cccnc2)C1 was read as LGR2 inh 0.
Screening CCNC(=O)C[C@@H]1CC[C@@H]2[C@H](COc3ccc(NC(=O)Nc4ccccc4Cl)cc3C(=O)N2C)O1 returned LGR2 inh -2.
For CN(C)CC(=O)N[C@@H]1CC[C@H](CCNC(=O)C2CCCC2)O[C@H]1CO the results were LGR2 inh -3.
O=C(Cc1cccs1)N1CCN=C1SCc1cccc(F)c1 was read as CF NFkB inh 15, TWEAK Fn14 block 81*, HIF-2a inh 12, LGR2 inh 8, iPSC survival up 1 and KKLEB cytotox -3.
CCOc1ccc(-c2cn3ccccc3n2)cc1 was read as CF NFkB inh -25, TWEAK Fn14 block 62*, HIF-2a inh -79, LGR2 inh 74*, iPSC survival up -1 and KKLEB cytotox -51*.
`Cc1cc(/C=N/n2cnnc2)c(C)n1-c1ccc(OCc2ccc(Cl)cc2Cl)cc1` gave CF NFkB inh -2, TWEAK Fn14 block 61*, HIF-2a inh 81*, iPSC survival up -2 and KKLEB cytotox -3.
`Cc1nc2ccc(NC(=O)c3cccs3)cc2c(=O)n1Cc1ccc(Cl)cc1` gave CF NFkB inh -8, TWEAK Fn14 block 83*, HIF-2a inh -66, iPSC survival up 3 and KKLEB cytotox -4.
For COc1cccc(C(=O)CSc2nccn2C)c1 the results were CF NFkB inh 1, TWEAK Fn14 block 86*, HIF-2a inh -168, LGR2 inh -12, iPSC survival up -1 and KKLEB cytotox -7.
`CN(C)S(=O)(=O)c1ccc(-c2csc(N/N=C/c3ccc(O)cc3)n2)cc1` gave CF NFkB inh 82*, TWEAK Fn14 block 99*, HIF-2a inh 23, LGR2 inh 6, iPSC survival up 0 and KKLEB cytotox -9.
For O=C1C2CC=CCC2C(=O)N1c1ccc(NCCc2ccc(Cl)cc2)c([N+](=O)[O-])c1 (configuration not stated) the results were CF NFkB inh 6, TWEAK Fn14 block 15, HIF-2a inh 9, iPSC survival up 1 and KKLEB cytotox 2.
